Results reported in PubChem BioAssay (NCI).
The panel holds about 83,000 compounds, 20% with a hit somewhere; the sample as a whole holds those more often.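 Single-dose data. Exposure time 48 hours. Values below 10 considered active.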 A number with no mark means an inactive call. The source made the active and inactive calls.

Test system: HL-60(TB) leukemia
Test: NCI-60 one-dose screen, 48 h (100 = growth as untreated, 0 = no growth, -100 = all killed)
Conditions: 10 µM unless noted

| Structure (SMILES) | growth |
| --- | --- |
| CCOC(=O)c1sc(N)nc1-c1ccccc1 | 98.3% |
| Cc1cc(=O)oc2cc(Oc3nc(-c4ccccc4)cn4c(-c5ccccc5)cnc34)ccc12 | 85.2% |
| NC(N)=Nc1ccc(/C=C2\C=Cc3ccccc32)cc1 | 61.6% |
| C#CCNc1nc(NCCNC(=O)CCl)nc(N(C)CCCCc2ccccc2)n1 | 107% |
| C#CCSc1nnnn1-c1ccccc1 | 92.7% |
| CC(/C=N/NC(N)=S)Cc1ccc(C(C)C)cc1 (stereo not given) | 44.3% |
| COc1ccc(-c2nn(-c3cccc(NC(=O)Nc4cccc(C(F)(F)F)c4)c3)cc2-c2ccncc2)cc1Cl | 3.19% (active) |
| C=C(C(=O)c1ccccc1)C(NC(C)(C)C)c1ccccc1 (stereo not given) | -14.7% (active) |
| CCn1cc(C(=O)O)c(=O)c2cc(F)c(N3CCN(CC(=O)Nc4ccc(/C(C)=N/OC)cc4)CC3)cc21 | 90.9% |
| C#C[C@@]1(O)[C@@H](CO)O[C@@H](n2cc(I)c3c(N)ncnc32)[C@@H]1O | -56.6% (active) |
| C=CCN1C(=O)/C(=c2\sc3n(c2=O)NC2C(N=3)N(CC)C(=O)N2CC)c2ccccc21 (stereo not given) | -12.6% (active) |
| COc1cc(C(O)C2C(=O)OCC2C2(c3ccc4c(c3)OCO4)SCCCS2)cc(OC)c1OC (stereo not given) | 91.8% |
| COC(=O)c1nc(-c2ccccc2)oc1S(=O)(=O)N1CCN(c2ccc(OC)cc2)CC1 | 21.8% |
| CC1=C(C(=O)/C=C/c2ccc(N(C)C)cc2)C(c2ccccc2)NC(=S)N1 (stereo not given) | 99.4% |
| CCOC(=O)C1=C(C)NC(C)=C(C(=O)OCC)C1c1cc(Br)c(O)c(OC)c1 | 6.74% (active) |
